High-throughput results deposited in PubChem BioAssay by Buhrlage Lab, Dana-Farber Cancer Institute and Novartis Institutes for BioMedical Research (Cambridge, Mass).
Only some compounds are listed: those with a hit (about 13% of all), similar ones and a draw of the others.
USP10 block: human USP10 deubiquitinase inhibition | actives 1.1% (n = 47,000) | purified USP10, Ub-rhodamine fluorescence, 60 min | inhibition, % at 20 µM | Q14694
UCHL1 inh: human UCHL1 deubiquitinase inhibition; P09936; purified UCHL1, Ub-rhodamine cleavage fluorescence; inhibition, % at 20 µM; actives 0.2% (n = 47,000); AID 1645859
USP17 inh: human USP17-like deubiquitinase inhibition | A8MUK1 | purified USP17, Ub-rhodamine cleavage fluorescence, 3 h | inhibition, % at 50 µM | actives 6.5% (n = 47,000)
Target sequence (A8MUK1 whole entry, looked up): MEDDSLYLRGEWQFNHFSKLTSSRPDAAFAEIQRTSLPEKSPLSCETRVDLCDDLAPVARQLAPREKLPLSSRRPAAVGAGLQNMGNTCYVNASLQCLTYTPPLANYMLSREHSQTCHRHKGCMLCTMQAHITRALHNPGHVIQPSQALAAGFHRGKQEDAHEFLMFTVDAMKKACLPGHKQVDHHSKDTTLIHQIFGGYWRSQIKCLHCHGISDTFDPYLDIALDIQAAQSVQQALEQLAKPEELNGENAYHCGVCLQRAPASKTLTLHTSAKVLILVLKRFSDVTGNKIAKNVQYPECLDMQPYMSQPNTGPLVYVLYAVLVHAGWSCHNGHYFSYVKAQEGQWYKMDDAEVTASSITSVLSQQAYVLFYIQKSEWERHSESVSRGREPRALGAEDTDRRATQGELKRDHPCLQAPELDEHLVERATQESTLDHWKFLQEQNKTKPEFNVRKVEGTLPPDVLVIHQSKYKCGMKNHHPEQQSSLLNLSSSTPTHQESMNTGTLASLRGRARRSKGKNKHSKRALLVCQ
USP7 block: inhibitors of human USP7 deubiquitinase; Q93009; purified USP7, Ub-rhodamine cleavage fluorescence; inhibition, % at 20 µM; actives 0.3% (n = 47,000); AID 1645854
USP30 block: blocks human USP30 ubiquitin-rhodamine cleavage. Q70CQ3. purified USP30, Ub-rhodamine cleavage fluorescence. inhibition, % at 25 µM. actives 5.3% (n = 47,000)
USP8 inh: inhibitors of human USP8 deubiquitinase | actives 4.2% (n = 47,000) | purified USP8, Ub-rhodamine cleavage fluorescence, 30 min | P40818 | inhibition, % at 20 µM
Large screens that a line does not name were inactive. Cut-off read from the data, not from the text of the source: active = inhibition above about 30%; inactive = the rest.

COc1ccc(CCNC(=O)C(=O)NCc2ccc(Cl)cc2)cc1OC	USP17 inh 40.9
CC1(C)OC(=O)[C@@]2(C)N[C@]1(C)C[C@@H]2C(=O)Nc1cccc2cccnc12	USP8 inh 41
O=c1[nH]c2cc3c(cc2c(=O)n1Cc1nc(-c2ccc(F)cc2)no1)OCO3	none
COC(=O)c1ccc(C(=O)Nc2ccc3sccc3c2)cc1	USP8 inh 31
O=[N+]([O-])c1cc(S(=O)(=O)Nc2ccccc2)ccc1NCc1ccc(F)cc1	USP30 block 35.5
O=C(NCc1cccc(F)c1)c1ccc2c(c1)NC(=O)C1CCCN21 (configuration not stated)	USP17 inh 47.6, USP8 inh 66.8
COc1ccc(S(=O)(=O)N(CC(=O)NCc2ccco2)c2ccc(C)cc2)cc1	USP8 inh 30
O=C(N[C@@H]1CC[C@H]2C[C@@H]1[C@@H](O)CO2)C1(c2ccc(Cl)cc2)CCCC1	none
O[C@H]1[C@H](NCc2cccc(C(F)(F)F)c2)[C@@H](c2cncnc2)C[C@H]1O	USP8 inh 61
COc1cc(NC(=O)COC(=O)C2(c3ccccc3F)CCCC2)cc(OC)c1	USP30 block 41
Nc1c2c(nc3cc(Cl)ccc13)CCCC2=O	USP8 inh 45
CCOc1ccccc1NC(=O)Cn1c(=O)n(CCC(=O)NCCc2ccc(OC)c(OC)c2)c(=O)c2ccccc21	none
CC(=O)Nc1cc(-c2cccc(O)c2)cn2c(-c3cnn(C)c3)cnc12	USP17 inh 61.5, USP30 block 36.2
COc1ccc(Cc2nnc(Nc3ccc(F)cc3)[nH]c2=O)cc1OC	USP30 block 34.9
COc1ccc(C(=O)CSc2ccc3nnc(CCNC(=O)c4ccc(OC)cc4)n3n2)cc1	USP17 inh 59, USP30 block 43
CCOC(=O)CNC(=O)c1ccc(N(CC)CC)cc1	none
Cc1cc(C)c(NC(=O)CSc2nnc(Cc3cccc4ccccc34)n2C)c(C)c1	none
O=C(CCCCCn1c(=O)[nH]c2ccccc2c1=O)NCCc1ccc(Cl)cc1	USP8 inh 48
COc1ncccc1C(=O)N1C[C@H](OC)[C@H]2OCCC[C@H]21	none
CCc1noc(-c2cc(=O)n(CC(=O)Nc3ccccc3)c3ccccc23)n1	none
Cc1ccc(Nc2nc(Nc3ccc(C)cc3)nc(N3CCCCC3)n2)cc1	none
Cc1ccc(NC(=O)c2cc(-c3ccncc3)n[nH]2)c(C)c1	none
O=[N+]([O-])c1ccc(N2CCc3nc(-c4ccccn4)ncc3C2)cc1	USP17 inh 70.4, USP30 block 77.3
COc1ccc(CC(=O)Nc2cc(-c3cn4cccnc4n3)ccc2C)cc1	USP17 inh 37
COc1ccc(/C=C/c2nc(-c3ccc4oc(C)nc4c3)no2)cc1	USP8 inh 31.0 (no result: USP17 inh)
COc1ccc(-c2c(NC(=O)C3CCCCC3)n(C)c3ccccc3c2=O)cc1	none
N#Cc1c2n(c(=O)n(CCOc3ccccc3F)c1=O)CCC2	USP8 inh 33
CC(=O)c1ccc(NC(=O)CCn2c(=O)c3cccn3c3ccccc32)cc1	USP17 inh 43
Cc1cc(N2CCN(c3ncccn3)CC2)nc2ccc(NC(=O)C3CCC(C(C)(C)C)CC3)cc12 (configuration not stated)	none
CC(=O)Nc1ccc(CN2CCc3nc4ccccc4n3CC2)cc1	none
COc1ccc(OC(=O)CN(c2cccc(C(F)(F)F)c2)S(=O)(=O)c2ccccc2)cc1	none
Cn1c(=O)c2cc(C(=O)Nc3ccccc3)cnc2n(-c2ccc(F)cc2)c1=O	none
CC1=C(c2ccc(F)cc2)S(=O)(=O)N=C1Nc1ccc(Cl)cc1	USP17 inh 56
Cc1ccc(C)c(NC(=O)CCc2nc(CSc3nc4ccccc4o3)no2)c1	USP30 block 52.3
